Several values for one entry are separate records, joined by “and”; a condition that tells them apart may be missing. Equal entries are not always repeated. Activity calls are given as the source filed them.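 Rule for the calls, unless noted: active = thallium flux through the channel raised or lowered by more than 3 SD from vehicle-only wells, actives on both sides; inactive = the rest.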
Tests used:
[1] = P. berghei load reduction in hepatocytes – cell-based, HepG2, luciferase luminescence, HepG2 viability, primary screen (AID 624349; in the data active = parasite load remaining mostly below about 12%, no sharp cut-off; inactive = mostly above about 10%;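 note: 100% = mean of DMSO negative control wells on the same plate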); conditions: P. berghei liver stage in HepG2, luciferase luminescence, concentration not given here; parasite load remaining: stronger effect = lower value; viability: measured here: HepG2 viability without parasites
[2] = viability loss with induced miR-34 in A549 – imaging, A549 dox-inducible miR-34, nuclei and caspase counts, primary screen (AID 1347080;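 active = compounds whose cell count with miR-34 switched on is under 0.7 times the count with it off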); conditions: A549 miR-34 inducible, Hoechst nuclei count, 48 h
[3] = galactose survival enhancers in mitochondrial complex I cybrids – cell-based, galactose medium, ATP luminescence, primary screen (AID 1645843;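 active = z-score of at least 1.8 in each of two replicates, scored against plate mean and spread of sample wells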;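 note: positive z means more ATP and so rescue of galactose-driven cybrid death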); conditions: complex I mutant cybrid cells, 72 h, stronger effect = higher value
[4] = test system: F380Y; assay: BK channel mutant inhibitors and activators – cell-based, U2OS BacMam, thallium flux, beta subunits, selectivity assay, profiling panel (AID 1259406); conditions: U2OS BacMam BK variants, at 30 µM;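 note: initial slope of Thallos dye fluorescence rise after thallium is added; log ratio against the mean of 0.3% DMSO vehicle wells on the same plate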
[5] = test system: F380Y/beta1; assay: as above; conditions: U2OS BacMam BK variants, at 30 µM
[6] = test system: F380Y/beta2Delta; assay: as above; conditions: U2OS BacMam BK variants, at 30 µM
[7] = test system: F380Y/beta4; assay: as above; conditions: U2OS BacMam BK variants, at 30 µM
[8] = molecular target: Calcium-activated potassium channel subunit alpha-1 (Homo sapiens) + Leucine-rich repeat-containing protein 26 (Homo sapiens) (UniProt Q12791+Q2I0M4); assay: as above; conditions: U2OS BacMam BK variants, F380Y/Slo1WT/gamma1, at 30 µM
Chain of Calcium-activated potassium channel subunit alpha-1 (Homo sapiens) + Leucine-rich repeat-containing protein 26 (Homo sapiens) (Q2I0M4 whole entry, looked up, one chain of several): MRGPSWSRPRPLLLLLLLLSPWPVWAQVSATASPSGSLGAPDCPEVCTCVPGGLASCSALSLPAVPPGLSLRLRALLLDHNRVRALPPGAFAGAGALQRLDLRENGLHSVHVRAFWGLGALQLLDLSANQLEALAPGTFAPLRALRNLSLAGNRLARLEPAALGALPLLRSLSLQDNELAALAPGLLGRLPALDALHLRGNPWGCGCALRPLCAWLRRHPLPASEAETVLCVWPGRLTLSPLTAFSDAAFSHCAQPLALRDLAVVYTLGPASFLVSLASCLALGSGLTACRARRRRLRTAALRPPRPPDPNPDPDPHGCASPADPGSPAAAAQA

[9] = test system: R275C; assay: as above; conditions: U2OS BacMam BK variants, at 30 µM
[10] = test system: R275C/beta1; assay: as above; conditions: U2OS BacMam BK variants, at 30 µM
[11] = test system: R275C/beta2Delta; assay: as above; conditions: U2OS BacMam BK variants, at 30 µM
[12] = test system: R275C/beta4; assay: as above; conditions: U2OS BacMam BK variants, at 30 µM
[13] = test system: R275C/Slo1WT/beta2; assay: as above; conditions: U2OS BacMam BK variants, at 30 µM
[14] = signal quenchers or enhancers, Cy5 substrate/SSB – biochemical, NIH Clinical Collection, E. coli SSB, artefact control for HCV NS3 helicase inhibitor project (AID 743268; call rule not given here); conditions: Cy5-oligo bound E. coli SSB, fluorescence interference
[15] = test system: Hepatitis C virus NS3 helicase; assay: blockers of NS3h binding to DNA – biochemical, fluorescence polarization, NIH Clinical Collection, primary screen (AID 743270; call rule not given here); conditions: NS3 helicase binding to Cy5-dT15 DNA, stronger effect = higher value, concentration not given here
[16] = molecular target: Single-stranded DNA-binding protein (Escherichia coli (strain K12)) (UniProt P0AGE0); assay: SSB-ssDNA binding inhibitors – biochemical, fluorescence polarization, NIH Clinical Collection, counter-screen for HCV NS3 helicase inhibitor project (AID 743271; in the data active = inhibition above about 28%); conditions: E. coli SSB-DNA binding, stronger effect = higher value, concentration not given here
[17] = compounds distorting NS3 helicase fluorescence signal – biochemical, NIH Clinical Collection, artefact control for HCV NS3 helicase inhibitor project (AID 743272; call rule not given here;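 note: HCV NS3 helicase with a Cy5 labelled single stranded DNA probe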); conditions: fluorescence interference counterscreen, HCV NS3 helicase assay; stronger effect = lower value
[18] = test system: Neuropilin-2 / VEGF-C interaction (human); assay: small molecules blocking Neuropilin-2/VEGF-C interaction – biochemical, microplate binding format, z-score (AID 743281; call rule not given here); conditions: microplate NRP2/VEGF-C binding assay; stronger effect = lower value
[19] = modulation of C. elegans fzo-1 (AID 1259413; call rule not given here;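 note: fzo-1 mutant C. elegans worms in liquid wells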); conditions: C. elegans fzo-1 modulator screen, mean read-out; stronger effect = higher value
[20] = stronger effect = lower value, cell number ratio, induced over uninduced
[21] = measured here: relative caspase fold change +Dox/-Dox
[22] = measured here: total cells with miR-34 induction, stronger effect = lower value
[23] = measured here: total cells without miR-34 induction

CCCCCN=C(N)NN=Cc1c[nH]c2ccc(OC)cc12
18.5: cell count [2, 22]
1.01: fold change [2, 21]
13: cell count [2, 23]
active: log fold change Tl+ flux [4] 0.707 | log fold change Tl+ flux [5] 0.869 | log fold change Tl+ flux [6] 0.585 | log fold change Tl+ flux [7] 0.841 | log fold change Tl+ flux [8] 0.468 | log fold change Tl+ flux [9] 0.229 | log fold change Tl+ flux [10] 0.839 | log fold change Tl+ flux [12] 0.743 | log fold change Tl+ flux [13] 0.7
3.78%: viability [1]
inactive: parasite load remaining [1] 0.065% | fold change [2, 20] 1.42 | z-score [3] -1.88 | log fold change Tl+ flux [11] -0.0142

CC1(C)C[C@@H]1C(=O)N/C(=C\CCCCSC[C@H](N)C(=O)O)C(=O)O
inactive: parasite load remaining [1] 86.6% | fluorescence ratio [14] 1.03 | inhibition [15] 0.4% | inhibition [16] -0.1% | fluorescence ratio [17] 1.01 | z-score [18] -0.458 | mean signal [19] 226 | log fold change Tl+ flux [4] 0.00013 | log fold change Tl+ flux [5] 0.0415 | log fold change Tl+ flux [6] 0.0097 | log fold change Tl+ flux [7] -0.0167 | log fold change Tl+ flux [8] -0.0144 | log fold change Tl+ flux [9] -0.0675 | log fold change Tl+ flux [10] 0.00997 | log fold change Tl+ flux [11] 0.0368 | log fold change Tl+ flux [12] 0.0142 | log fold change Tl+ flux [13] 0.00806
71.9%: viability [1]

CCN(CC)C(=O)[C@]1(c2ccccc2)C[C@@H]1CN
71.3%: viability [1]
inactive: parasite load remaining [1] 94.6% | fluorescence ratio [14] 1.07 | inhibition [15] 1.98% | inhibition [16] -3.18% | fluorescence ratio [17] 1.06 | z-score [18] -0.224 | mean signal [19] 248 | log fold change Tl+ flux [4] 0.0604 | log fold change Tl+ flux [5] 0.0284 | log fold change Tl+ flux [6] -0.038 | log fold change Tl+ flux [7] 0.00308 | log fold change Tl+ flux [8] 0.0521 | log fold change Tl+ flux [9] -0.00612 | log fold change Tl+ flux [10] -0.0552 | log fold change Tl+ flux [11] -0.0341 | log fold change Tl+ flux [12] 0.0155 | log fold change Tl+ flux [13] 0.0022

CC12CCC(=O)C=C1CCC1C2CCC2(C)C1CCC2(O)C(=O)CO (stereo unspecified)
7560: cell count [2, 22]
5920: cell count [2, 23]
1.98: fold change [2, 21]
inactive: parasite load remaining [1] 47.2% | fluorescence ratio [14] 0.91 | inhibition [15] -4.59% | inhibition [16] 1.18% | fluorescence ratio [17] 0.84 | z-score [18] -0.624 | mean signal [19] 241 | fold change [2, 20] 1.28 | z-score [3] 0.28 | log fold change Tl+ flux [4] -0.0107 | log fold change Tl+ flux [5] 0.000378 | log fold change Tl+ flux [6] 0.0311 | log fold change Tl+ flux [7] 0.00388 | log fold change Tl+ flux [8] 0.0303 | log fold change Tl+ flux [9] 0.029 | log fold change Tl+ flux [10] -0.042 | log fold change Tl+ flux [11] -0.0755 | log fold change Tl+ flux [12] -0.0135 | log fold change Tl+ flux [13] -0.0119
63.5%: viability [1]

C=C1/C(=C\C=C2/CCC[C@]3(C)[C@@H]([C@H](C)/C=C/[C@@H](O)C4CC4)CC[C@@H]23)C[C@@H](O)C[C@@H]1O
69.5% and 101%: viability [1]
1.34 and 1.48: fold change [2, 21]
6690 and 9180: cell count [2, 22]
active: log fold change Tl+ flux [5] 0.217 | log fold change Tl+ flux [10] 0.143
6000 and 9710: cell count [2, 23]
inactive: parasite load remaining [1] 78.1% and 40.9% | fluorescence ratio [14] 0.98 | inhibition [15] -1.98% | inhibition [16] 2.98% | fluorescence ratio [17] 0.97 | fold change [2, 20] 1.11 and 0.946 | z-score [3] -0.655 and -0.545 | log fold change Tl+ flux [4] 0.0327 | log fold change Tl+ flux [6] 0.0454 | log fold change Tl+ flux [7] 0.0579 | log fold change Tl+ flux [8] 0.0831 | log fold change Tl+ flux [9] -0.0334 | log fold change Tl+ flux [11] -0.0353 | log fold change Tl+ flux [12] 0.0276 | log fold change Tl+ flux [13] 0.00965

CN1CCN2c3ncccc3Cc3ccccc3[C@@H]2C1
10500: cell count [2, 23]
10600: cell count [2, 22]
3.94: fold change [2, 21]
95.7%: viability [1]
inactive: parasite load remaining [1] 60.5% | fluorescence ratio [14] 1 | inhibition [15] -1.36% | inhibition [16] 4.1% | fluorescence ratio [17] 1.01 | fold change [2, 20] 1.01 | z-score [3] 0.765 | log fold change Tl+ flux [4] 0.081 | log fold change Tl+ flux [5] 0.0391 | log fold change Tl+ flux [6] 0.0643 | log fold change Tl+ flux [7] 0.0496 | log fold change Tl+ flux [8] -0.00307 | log fold change Tl+ flux [9] 0.0138 | log fold change Tl+ flux [10] 0.0202 | log fold change Tl+ flux [11] 0.0645 | log fold change Tl+ flux [12] 0.023 | log fold change Tl+ flux [13] -0.0289

O=c1c(O[C@@H]2O[C@H](CO)[C@@H](O)[C@H](O)[C@H]2O)c(-c2ccc(O)c(O)c2)oc2cc(O)cc(O)c12
inactive: parasite load remaining [1] 52.7% | fluorescence ratio [14] 0.86 | inhibition [15] 2.77% | inhibition [16] 12.2% | fluorescence ratio [17] 0.99 | z-score [18] -0.152 | mean signal [19] 249 | log fold change Tl+ flux [4] -0.0619 | log fold change Tl+ flux [5] 0.0645 | log fold change Tl+ flux [6] -0.0137 | log fold change Tl+ flux [7] -0.0759 | log fold change Tl+ flux [8] 0.0381 | log fold change Tl+ flux [9] 0.0103 | log fold change Tl+ flux [10] 0.0316 | log fold change Tl+ flux [11] 0.0226 | log fold change Tl+ flux [12] 0.0307 | log fold change Tl+ flux [13] -0.0065
69.6%: viability [1]

From PubChem BioAssay
